Most compounds without a hit are left out; they make up all but 1.6% or so of the library.
eIF4E-4G inh: eIF4E/eIF4G interaction inhibition in translation initiation; TR-FRET eIF4E-eIF4GI(517-606) binding, 2 h; inhibition, % at 21.7 µM; hit rate 0.37% among 220,000; AID 782;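 active = inhibition above about 30%, limit read from the data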;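 also: 0% = full FRET control wells and 100% = background wells lacking eIF4GI fragment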
eIF4H inh: inhibitors of RNA binding by human eIF4H | Q15056 | eIF4H fluorescence polarization binding assay | inhibition, % at 35 µM | hit rate 0.94% among 290,000;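 also: calls also rest on retests at 20 µM and on dose response follow-up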
PABP1 MLLE inh: blocks PAM2 peptide binding to the PABP1 MLLE domain; P11940; GST-MLLE / FITC-PAM2 fluorescence polarization; inhibition, % at 20 µM; hit rate 0.36% among 360,000; AID 588489; in the data active = inhibition above about 35%, passing the limit was not always enough;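 also: plate controls were DMSO wells with GST-MLLE for no effect and wells lacking GST-MLLE protein for full effect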
PABP polyA inh: blocks human PABP binding to poly(A) RNA | hit rate 1% among 290,000 | fluorescence polarization | inhibition, % at 35 µM | AID 2014 | P11940;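 also: calls also rest on retests at 20 µM and on dose response follow-up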
PERK inhibitor: blocks human PERK kinase; CHO PERK-DD fusion, SEAP luminescence translation reporter; inhibition, % at 5.6 µM; hit rate 0.17% among 220,000;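 active = inhibition above the mean inhibition of all tested compounds plus 3 SD, set separately per screening campaign, cut at about 2.9% in these data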;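 also: PERK kinase domain activated by AP20187 dimerizer at 100 nM; 0% = DMSO with dimerizer and 100% = rapamycin at 8.4 µM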
* marks the source's active call; other numbers are inactive results; ? = inconclusive; / = no result given; + = active, no number; [ ] = remark or other dose. Unless noted, no rule for the calls is given here.

SMILES	eIF4E-4G inh	eIF4H inh	PABP1 MLLE inh	PABP polyA inh	PERK inhibitor
Cc1ccc(-n2c(C)cc(C(=O)CN3CCOCC3)c2C)cc1C	-1.7	+	-5.5	67.0*	0.4
O=C(CC(NC(=O)OCc1ccccc1)c1nn[nH]n1)OCc1ccccc1 (stereo not drawn)	/	/	0.3	/	/
Cc1nc(S/C(=C/c2ccc(-c3ccc(C(=O)O)cc3)o2)C(=O)O)n[nH]1	0.9	74.7	-18.1	43.6*	0.1
COc1cc(/C=C/C(=O)OCC(=O)Nc2ccc(S(N)(=O)=O)cc2)ccc1O	3.5	52.2*	-19.2	23.1*	0.0
COc1cc(-c2c(C(C)=O)c(C)nc3c2C(=O)c2ccccc2-3)cc(OC)c1OC	/	6.8	-4.5	2.5	/
O=S1(=O)CC/C(=N/Nc2ccccn2)c2cc(F)ccc21	1.8	-3.1	10.0	2.3	1.2
Cc1ccc(-c2nc(CNC(=O)c3cc(C)on3)cs2)cc1	/	-0.5	-1.1	-10.3	/
CC(C)CCNC(=S)Nc1ccc2nc3n(c(=O)c2c1)CCCCC3	2.4	-11.0	-7.0	-0.3	-0.1
COC/C=C/C1=CC2=CC(=O)C(C)(OC(=O)c3cnc4ccccc4n3)C(=O)C2=CN1c1ccccc1 (stereo not drawn)	5.2	62.8*	/	43.7*	/
COc1cccc(/C=C2\SC(=S)N(c3cccnc3)C2=O)c1OC	7.1	0.1	54.8*	23.7	-0.1
CCOC(=O)C1(Cc2cccc(OC)c2)CCCN(Cc2c(C)nn(C(C)C)c2C)C1 (stereo not drawn)	97.1*	-0.8	-13.1	-5.3	-1.6
N#C/C(=C\c1ccc(-c2ccccc2C(=O)O)o1)c1nc2ccccc2[nH]1	/	79.3	-125.7	49.4*	/
COC(=O)CCC(=O)OC1(C)C(=O)C2=COC(c3ccc(OC)cc3)=CC2=C(Br)C1=O (stereo not drawn)	18.5	?	/	?	/
O=C(Nc1ccc2c(c1)OCO2)N1CCN(c2ncc(C(F)(F)F)cc2Cl)CC1	-7.4	-6.3	-3.2	-3.0	0.1
CCC(=O)Nc1ccc(C(=O)CSc2nnc(-c3ccccc3F)n2C2CC2)cc1	0.0	72.7*	7.4	-3.8	-0.6
COc1ccc(/C=C2\SC(=S)N(c3cccnc3)C2=O)cc1	-5.9	1.5	17.7	-5.0	0.6
Cc1ccsc1/C=N/n1c(-c2cccnc2)n[nH]c1=S	34.6*	4.2	-25.4	7.0	0.4
CC(=O)Nc1ccc(C(=O)Nc2cccc(-c3cnc4ccccc4n3)c2)cc1	35.7*	-32.3	-26.5	?	0.1
Cc1cc(NC(=O)CS(=O)(=O)c2cn(Cc3cccc(Cl)c3)c3ccccc23)no1	/	/	-1.7	/	/
N#C/C(=C/c1cccn1-c1cccc(C(=O)O)c1)c1ccc(Cl)cc1	15.1	79.9	10.2	33.7*	1.2
COc1ccc2c(c1)N(S(=O)(=O)c1ccccc1)CCC2=O	7.3	3.2	5.2	2.6	-0.5
CCN(C(=O)Cn1c([N+](=O)[O-])cnc1C)c1ccccc1	/	1.9	-1.2	2.1	/
O=C(NC1CCCCCCC1)c1ccc2c(c1)OCO2	32.1*	-14.4	-7.4	1.9	0.3
CCCNc1cc(=S)nc(N)[nH]1	1.9	?	41.9*	?	-0.3
O=C(O)c1cc(O)c2c(c1)[C@H]([C@H]1c3cc(C(=O)O)cc(O)c3C(=O)c3c(O[C@@H]4O[C@H](CO)[C@@H](O)[C@H](O)[C@H]4O)cccc31)c1cccc(OC3O[C@H](CO)[C@@H](O)[C@H](O)[C@H]3O)c1C2=O (stereo partly drawn)	/	/	51.9*	/	/
SMILES	eIF4E-4G inh	eIF4H inh	PABP1 MLLE inh	PABP polyA inh	PERK inhibitor
Cn1nnc(NC(=S)NC(=O)c2ccc3ccccc3c2)n1	/	/	48.5*	/	/
COc1cc(NC(=O)C2CC2C)c(C(=O)O)cc1OC (stereo not drawn)	0.4	-13.3	13.2	16.1	0.1
Cc1sc(NC(=O)Cn2nc(C(F)(F)F)cc2C)c(C(=O)OC(C)C)c1C	31.0*	4.7	2.6	-3.8	1.1
CC(=O)Nc1ccc(NC(=O)CSc2nc3nc(-c4cccs4)cc(C(F)(F)F)c3c(=O)[nH]2)cc1	-6.1	26.7	-17.7	14.4	0.2
CC(=O)N1CCN(c2ccc(NC(=S)NC(=O)COc3ccc(C(C)(C)C)cc3)cc2)CC1	17.3	5.7	43.8*	13.1	0.9
CN=C1SC(CC(=O)Nc2cccc(C(F)(F)F)c2)C(=O)N1C (stereo not drawn)	3.2	-1.6	-7.6	-3.7	0.7
CS(=O)(=O)c1cccc(C(=O)Nc2nnc(C3=COCCO3)o2)c1	/	/	41.1*	/	/
CC1(C)OC(=O)N(CC(=O)Nc2ccccc2)C1(C)O (stereo not drawn)	5.6	-8.7	6.2	3.5	0.5
O=C1c2ccccc2-c2onc3c(Oc4ccccc4)cc(O)c1c23	7.1	85.3*	/	83.2*	-0.7
CCN(CC(=O)Nc1c(F)cccc1F)C(=O)C1CC(=O)N(c2ccccc2OC)C1 (stereo not drawn)	/	10.5	-3.5	61.9*	/
CCOC(=O)CC1COCCN1C(=O)c1cc(COc2ccccc2SC)on1 (stereo not drawn)	/	/	11.2	/	/
O=C(N/N=C/c1c[nH]c2ccccc12)c1cc(-c2ccc(-c3ccccc3)cc2)n[nH]1	-10.9	0.3	8.2	-2.7	0.0
O=C(N/N=C/C=C\c1ccco1)c1cccnc1	-2.5	61.6*	2.1	41.0*	0.5
CC(=O)NCCC1CCCCN1C(=O)c1cc(COc2cc(C)ccc2C)on1 (stereo not drawn)	/	-3.0	-10.9	6.2	/
CC[C@]12c3[nH]c4ccccc4c3CCN1C(=O)C(CC(=O)NC/C=C(\C)CCC=C(C)C)C[C@@H]2C(=O)N1CCN(C(=O)C2CC2)CC1 (stereo partly drawn)	/	/	-11.2	/	/
Nc1ccc(-c2nc3ccccc3s2)cn1	/	12.0	3.7	3.3	/
COC(=O)c1ccccc1NC(=O)CSc1nc(N)cc(=O)[nH]1	6.9	90.1*	19.0	58.8	1.1
CC1(OC(=O)CCc2ccccc2)C(=O)C=C2C=C(c3ccc(C#N)cc3)N(C3CCCC3)C=C2C1=O (stereo not drawn)	-4.8	59.0	34.1	36.3*	/
O=C1NNC(c2ccccc2)=N/C1=C\c1ccco1	6.8	40.0	-0.7	50.1*	-0.9
CCOC(=O)N1CCN(C(=O)C2CCC(=O)N(CCc3ccccc3)C2)CC1 (stereo not drawn)	/	-8.1	0.4	2.8	/
COc1ccc(NC(=O)C(=O)N/N=C/c2cccnc2)cc1	85.1*	-5.7	0.2	-6.7	0.8
Cn1c(=O)c2c(ncn2CCNC2=NCCCCC2)n(C)c1=O	-8.9	-0.1	0.3	3.2	1.5
COc1ccccc1CNC(=O)CN1C(=O)c2cccc(N)c2C1=O	/	41.3	27.1	12.0	/
COc1ccc(C(=O)CC(Nc2ccc([N+](=O)[O-])cc2)c2ccc(OC)cc2)cc1 (stereo not drawn)	3.6	-4.5	-0.2	-2.6	-0.8
Cc1c(Cl)cccc1Nc1nc(NCCO)c2ccccc2n1	/	-12.4	-0.2	-6.1	/
CCc1nnc(NC(=O)c2ccc(S(=O)(=O)N(C)c3ccccc3)cc2)o1	1.6	10.4	-6.6	-27.2	-0.1
CCOC(=O)c1nnn(CC(=O)Nc2cc(Cl)ccc2C)c1C(=O)OCC	-1.4	-2.5	1.2	7.1	-1.0
CCOc1ccc(N2CSC3=C(C#N)C(c4ccco4)CC(=O)N3C2)cc1 (stereo not drawn)	21.7	92.4*	-5.1	86.8*	0.0
